Source: PubChem BioAssay (NCI)
The panel holds about 79,000 compounds, 15% with a hit somewhere; the sample as a whole holds those more often. Unmarked numbers belong to inactive results. The source made the active and inactive calls. No stated cut-off is given here; in the data, active means growth inhibition above about 70%; inactive means the rest.

Key:
[1] = NCI Yeast Anticancer Drug Screen. Data for the rad50 strain (AID 155);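 further: 0% = growth of vehicle-only cultures of the same strain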; settings: S. cerevisiae rad50 strain growth inhibition, hits give high values
Outline: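 Cells are treated with compound, grown, and their growth is then scored against vehicle-only cultures of the same repair-deficient yeast strain.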

[2] = NCI Yeast Anticancer Drug Screen. Data for the mec2-1 strain (AID 157); settings: S. cerevisiae mec2-1 strain, hits give high values
Outline: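 Strain: mec2-1 (DNA repair/cell cycle alteration). Compound exposure, then growth measured; inhibition expressed relative to vehicle.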

[3] = NCI Yeast Anticancer Drug Screen. Data for the sgs1 mgt1 strain (AID 161);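 further: 0% = growth of cultures given vehicle only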; settings: S. cerevisiae sgs1 mgt1 strain, hits give high values
Outline: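 Genetically altered yeast, compound exposure, growth inhibition relative to vehicle.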

[4] = NCI Yeast Anticancer Drug Screen. Data for the cln2 rad14 strain (AID 165);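 further: 0% = growth equal to vehicle treated cultures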; settings: S. cerevisiae cln2 rad14 strain, hits give high values
Outline: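 Compounds are applied to the cln2 rad14 yeast strain, and growth is then compared with that of vehicle-treated cultures to give inhibition.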

[5] = NCI Yeast Anticancer Drug Screen. Data for the bub3 strain (AID 167); settings: S. cerevisiae bub3 mutant strain, hits give high values
Outline: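 Part of a panel of yeast mutants defective in DNA damage repair or cell cycle regulation. Each strain is grown with compound, and inhibition is calculated relative to solvent-treated cultures.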

[6] = NCI Yeast Anticancer Drug Screen. Data for the mlh1 rad18 strain (AID 175); settings: S. cerevisiae mlh1 rad18 strain growth inhibition, hits give high values
Outline: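 Read-out is yeast growth inhibition, calculated against vehicle-only controls. The compound was applied to a strain engineered with DNA damage repair alterations.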

[7] = at 5.0 µM (retest, dose inferred, filed as 0.5)
[8] = at 50.0 µM (retest, dose inferred, filed as 5.0)

| Compound | growth inhibition [1, 7] [%] | growth inhibition [1, 8] | growth inhibition ([1]; at 50.0 µM) | growth inhibition [2, 7] [%] | growth inhibition [2, 8] | growth inhibition ([2]; at 50.0 µM) | growth inhibition [3, 7] [%] | growth inhibition [3, 8] | growth inhibition ([3]; at 50.0 µM) | growth inhibition [4, 7] [%] | growth inhibition [4, 8] | growth inhibition ([4]; at 50.0 µM) | growth inhibition [5, 7] [%] | growth inhibition [5, 8] | growth inhibition ([5]; at 50.0 µM) | growth inhibition [6, 7] [%] | growth inhibition [6, 8] | growth inhibition ([6]; at 50.0 µM) |
| --- | --- | --- | --- | --- | --- | --- | --- | --- | --- | --- | --- | --- | --- | --- | --- | --- | --- | --- |
| CC(C)SC(=S)Nc1ccc(Cl)c([N+](=O)[O-])c1 | 25 | 99% (active) | 99.3% (active) | 15 | 99% (active) | 99.6% (active) | 18 | 100% (active) | 99.5% (active) | 2 | 99% (active) | 99.2% (active) | 12 | 99% (active) | 99.5% (active) | 30 | 99% (active) | 99.4% (active) |
| Clc1nn2nnnc2c2ccccc12 | -133 | 87% (active) | 80.2% (active) | -35 | 82% (active) | 81.2% (active) | -46 | 65% | 51.5% | -51 | 24% | -31.6% | -51 | 77% (active) | 65% | -102 | 74% (active) | 73.8% (active) |
| Cc1ccc(S(=O)(=O)NC(CCC(=O)Nc2ccccc2)C(=O)O)cc1 (configuration not stated) | -4 | 0% | 12.8% | -4 | -4% | 18.9% | -6 | -20% | 21.2% | -5 | -15% | 22% | -3 | 2% | 96.2% (active) | 0 | -2% | 40.5% |
| CC(=O)Oc1ccc2cc(-c3ccccc3OC(C)=O)c(=O)oc2c1 | 12 | 23% | 48.1% | -11 | -15% | 43.7% | 3 | 30% | 77.2% (active) | -6 | 31% | 30.2% | -15 | 8% | 57.8% | 12 | 0% | 74.5% (active) |
| CCO/N=C1\CCCCC1SS(=O)(=O)O (configuration not stated) | -5 | 11% | 40.5% | 7 | 17% | -14.1% | -6 | 20% | 31.8% | 0 | 7% | 15.2% | 5 | 22% | 8.2% | -1 | 4% | 31.9% |
| Oc1ccc(C2CCc3ccccc32)cc1 (configuration not stated) | -6 | 98% (active) | 99.6% (active) | -36 | 98% (active) | 99.8% (active) | -7 | 98% (active) | 99.1% (active) | -11 | 98% (active) | 99.3% (active) | -28 | 94% (active) | 99.5% (active) | -7 | 98% (active) | 99.4% (active) |
| COC(=O)C1(C)CCc2c(ccc3cccc(OC)c23)C1=O (configuration not stated) | 0 | 99% (active) | 1.65% | 0 | 98% (active) | 21% | 2 | 98% (active) | 66.9% | -9 | 97% (active) | -3.75% | 20 | 99% (active) | 86.8% (active) | 1 | 99% (active) | 44.5% |
| Cc1nn(C(=O)c2ccccc2O)c2c1C(c1ccc(O)cc1O)SC(N)=N2 (configuration not stated) | -31 | 28% | 46% | -1 | 47% | 22.6% | -3 | 24% | 42.5% | 16 | 27% | 41% | 15 | 81% (active) | 71.7% (active) | -4 | 54% | 48.2% |
| O=C(O)CC1c2ccccc2-c2ccccc21 | -5 | 36% | 87.7% (active) | -24 | 24% | 64.5% | -4 | 31% | 78.7% (active) | -3 | 54% | 43.9% | -6 | 82% (active) | 82.8% (active) | -7 | 67% | 79.3% (active) |
